Results filed as inconclusive are left out. Active and inactive are the calls of the source. How the source made its calls, unless noted: active means hit-call score of the fitted dose curve at least 0.9, where 1 is the maximum; inactive means score below 0.9. Starred links: 1 amine or outer side, 2 acyl side, 3 side chain; linkers in the order of their positions; H or OH if unused. Positions of bridges follow the written chain, without caps; N, C: chain ends. Non-standard residues stand in square brackets, D forms with d. Residues, ends and D or L forms follow the SMILES beside them. Adda = CO[C@@H](Cc1ccccc1)[C@@H](C)/C=C(C)/C=C/[C@H](N[*:1])[C@H](C)C(=O)[*:2]; dAsp(3S-Me) = C[C@H](C(=O)[*:3])[C@@H](N[*:1])C(=O)[*:2]; d(γGlu) = O=C(O)[C@@H](CCC(=O)[*:2])N[*:1]; NMeDha = C=C(NC)C(=O)O
Key:
[1] = CCTE_Harrill_HTTr_Apoptosis_MCF7: CCTE's 6-hour Apoptosis Assessment for the High-Throughput Transcriptomics (HTTr) Platform, in MCF-7 cells cultured in DMEM + 10% fetal bovine serum, Harrill Lab (AID 2284011)
Procedure, shortened: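 MCF-7 cells in DMEM + 10% FBS exposed 6 h to chemicals over an eight-point dilution series. Caspase-3/7 activation imaged by high-content CellEvent Green staining; fitted bidirectionally versus DMSO.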

[2] = CCTE_Harrill_HTTr_CellCount_MCF7: CCTE's Cell Proliferation Assessment for the High-Throughput Transcriptomics (HTTr) Platform, Harrill Lab (AID 2284012; active means hit-call score of the fitted dose curve at least 0.9, where 1 is the maximum;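 further: count of Hoechst-stained nuclei per well by high-content imaging in MCF-7 cells; cells exposed to compound for six hours; intended direction is loss of nuclei count meaning fewer cells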)
Procedure, shortened: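 For this full-screen endpoint, MCF-7 cultures received eight compound dilutions for six hours. Well nuclei counts from Hoechst imaging were analyzed relative to DMSO.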

With `C=C1C(=O)N[C@H](C)C(=O)N[C@H](CC(C)C)C(=O)N[C@@H](C(=O)O)[C@H](C)C(=O)N[C@@H](CCCN=C(N)N)C(=O)N[C@@H](/C=C/C(C)=C/[C@H](C)[C@H](Cc2ccccc2)OC)[C@H](C)C(=O)N[C@@H](C(=O)O)CCC(=O)N1C` (R[Adda][d(γGlu)][NMeDha][dA][dL][dAsp(3S-Me)]-OH; lactam N-7) as the compound, how does the outcome [1] read?
Its outcome is “inactive”.

And the outcome [2]?
The outcome was “inactive”.

— PubChem BioAssay (EPA / NIEHS)
